Our source for the outcome values is PubChem BioAssay (EPA / NIEHS).

Inconclusive results are not listed. Calls of active or inactive are those of the source. How the source made its calls: active means hit-call score of the fitted dose curve at least 0.9, where 1 is the maximum; inconclusive means response in the unintended direction; inactive means score below 0.9. Where a SMILES comes first, the peptide text is derived from it. Bridges are numbered along the chain shown (N, C = ends).

Cellular tumor antigen p53 (Homo sapiens), sequence (P04637 whole entry, looked up, the tested form may be a part): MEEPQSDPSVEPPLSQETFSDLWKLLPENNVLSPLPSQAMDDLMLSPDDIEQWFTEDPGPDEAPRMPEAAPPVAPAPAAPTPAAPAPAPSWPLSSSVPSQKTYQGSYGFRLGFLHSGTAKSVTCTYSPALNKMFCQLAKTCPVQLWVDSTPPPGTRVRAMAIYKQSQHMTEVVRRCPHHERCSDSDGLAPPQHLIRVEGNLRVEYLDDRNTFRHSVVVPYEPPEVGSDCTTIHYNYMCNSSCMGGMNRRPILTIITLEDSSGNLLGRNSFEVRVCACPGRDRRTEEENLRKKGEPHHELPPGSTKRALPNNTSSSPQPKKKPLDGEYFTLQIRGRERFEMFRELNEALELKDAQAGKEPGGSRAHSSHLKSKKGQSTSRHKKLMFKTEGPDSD

This assay deals with Cellular tumor antigen p53 (Homo sapiens) (UniProt P04637). The experiment in a line: TOX21_p53_BLA_p3_ratio: Tox21 HCT-116 p53 Agonism Beta-lactamase Assay, Ratio, Phase 3 (AID 2283596). From the text:
TOX21_p53_BLA_p3 is a cell-based, single-readout assay that uses HCT116, a human intestinal cell line, […] in a 1536-well plate.TOX21_p53_BLA_p3_ratio is an assay readout measuring reporter gene via receptor activity and designed using inducible reporter (beta lactamase induction) detected with GAL4 b-lactamase reporter gene. The signal is derived from the ratio of cleaved (ch2) to uncleaved (ch1) reporter gene substrate used as the measure of target activity.Data from the assay component TOX21_p53_BLA_p3_ratio was analyzed into 1 assay endpoint. This assay endpoint, TOX21_p53_BLA_p3_ratio, was analyzed in the positive analysis fitting direction relative to DMSO as the negative control and baseline of activity. Using a type of inducible reporter, gain-of-signal activity can be used to understand changes in the reporter gene as they relate to the gene TP53. Furthermore, this assay endpoint can be referred to as a primary readout, because this assay has produced multiple assay endpoints where this ratio serves a reporter gene function to understand target activity. To generalize the intended target to other relatable targets, this assay endpoint is annotated to the DNA binding intended target family, where the subfamily is tumor suppressor.
Thawing Method: Place 14 mL of pre-warmed thaw medium into a 15 mL of conical tub. Remove the vial of cells to be thawed from liquid nitrogen and thaw rapidly by placing at 37C in a water bath with gentle agitation for 1-2 minutes. Decontaminate the vial by wiping with 70% ethanol before opening in a biological safety cabinet. Transfer the vial contents drop-wise into 14 mL of thaw medium in a sterile 15-mL conical tub. Centrifuge cells at 900 rpm for 4 minutes and resuspend in thaw medium. Transfer contents to the T75 tissue culture flask containing Thaw Medium and place flask in a humidified 37C/5% CO2 incubator. Switch to growth medium at first passage.Propagation Method: Aspirate medium, rinse once in DPBS, add 0.25% Trypsin/EDTA and swirl to coat the cell evenly. Add an equal volume of Growth Medium to inactivate Trypsin after 2-3 minutes incubation at 37C. Centrifuge cells at 900 rpm for 4 minutes and resuspend in growth medium. Cell should be passage or fed at least twice a week.Assay Protocol: Harvest cells from culture in growth medium and resuspend in assay medium. 2.2 Dispense 4000 cells/5 uL/well into 1536-well black/clear bottom plates using a Multidrop dispenser. After the cells were incubated at 37C for 5 hours, 23 nL of compounds dissolved in DMSO were transferred to the assay plate by a PinTool resulting in a 217-fold dilution. Incubate the plates for 16 hours at 37C, 5% CO2. Add 1 uL of 6X LiveBLAzer FRET B/G (CCF4-AM) Substrate Mixture to each well using a BioRAPTR dispenser and incubate the plates at room temperature for 2 hours. Measure fluorescence intensity at 460 and 530 nm emission and 405 nm excitation by an Envision detector. Data is expressed as the ratio of 460nm/530nm emissions. Add 4 uL of Cell-titer Glo to each well using BioRAPTR and incubate the plates at room temperature for 2 hours. Measure fluorescence intensity by a VewLux plate reader.
On to `C=COCCCCO`, for which the outcome was inactive.

As to `COc1cc(C[C@@H]2NCCc3cc(O)c(O)cc32)cc(OC)c1OC`, the result was inactive.

With `C#C[C@]1(O)CC[C@H]2[C@@H]3CCC4=CC(=O)CC[C@@H]4[C@H]3C(=C)C[C@@]21CC`, the outcome was inactive.

As to `COC(=O)c1cc(C(=O)OC)cc(S(=O)(=O)O)c1`, the outcome was inactive.

`Oc1cc(O)cc(O)c1`: the outcome was inactive.

For `O=C1OC(=O)C2CC=CCC12` (stereo not given), the result was inactive.

As for `O=C(O)[C@H](O)c1ccccc1`, the result was inactive.

As to `CC(C)CCC[C@@H](C)[C@H]1CC(=O)C2=C3CC[C@H]4C[C@@H](O)CC[C@]4(C)[C@H]3CC[C@@]21C`, the outcome was inactive.

As for `CCCCCC(C)N` (stereo not given), the result was inactive.

Turning to `CCCCOCCCC`, the outcome was inactive.

Take `CN1CCN(c2c(F)cc3c(=O)c(C(=O)O)cn4c3c2OCN4C)CC1`: the outcome was inactive.

`CC1=C(/C=C/C(C)=C/C=C/C(C)=C/C=C/C=C(C)/C=C/C=C(C)/C=C/C2=C(C)C(=O)CCC2(C)C)C(C)(C)CCC1=O`: the result was inactive.

Take `CCNS(=O)(=O)c1ccc(C)cc1`: the result was inactive.

For `CCN(CC)C(=O)[C@]1(c2ccccc2)C[C@@H]1CN`, the outcome was inactive.

As for `O=C1c2ccccc2C(=O)C1c1ccc(F)cc1`, the result was inactive.

For `Cc1cc(=O)c(C(=O)N[C@@H](C(=O)N[C@@H]2C(=O)N3C(C(=O)O)=C(CSc4nnnn4C)CS[C@H]23)c2ccc(O)cc2)c[nH]1`, the outcome was inactive.

`Nc1nc2c(ncn2COCCO)c(=O)[nH]1`: the result was inactive.

With `C[C@H]1O[C@H](O[C@H]2[C@H](O)[C@@H](O)[C@@H](O[C@H]3[C@H](O)[C@@H](O)[C@H](O)O[C@@H]3CO)O[C@@H]2CO)[C@H](O)[C@@H](O)[C@@H]1N[C@H]1C=C(CO)[C@@H](O)[C@H](O)[C@H]1O`, the result was inactive.

For `O=C1CCCc2ccccc21`, the result was inactive.

`NCCCC[C@H](NC(=O)[C@@H]1CCCN1C(=O)[C@@H]1CSSC[C@H](NC(=O)CNC(=O)CNC(=O)CN)C(=O)N[C@@H](Cc2ccc(O)cc2)C(=O)N[C@@H](Cc2ccccc2)C(=O)N[C@@H](CCC(N)=O)C(=O)N[C@@H](CC(N)=O)C(=O)N1)C(=O)NCC(N)=O` (H-GGGCYFQNCPKG-NH2; disulfide 4-9): the outcome was inactive.

As to `Cc1ccc(N)cc1[N+](=O)[O-]`, the result was inactive.

`CN1CCN(C2=Nc3ccccc3Oc3ccc(Cl)cc32)CC1`: the result was inactive.

As to `C#CC(O)CCCCC` (stereo not given), the outcome was inactive.

Consider `C[N+](C)(C)CC(O)CCl` (stereo not given), for which the outcome was inactive.

Regarding `COC(=O)C(C)(C)C`, the outcome was inactive.

As to `CCN(CCCc1ccccc1)CCCc1ccccc1`, the outcome was inactive.

Take `CCN(CC)CCNC(=O)c1cc(S(C)(=O)=O)ccc1OC`: the outcome was inactive.

Turning to `CCCOC(=O)c1ccccc1O`, the outcome was inactive.

`CC(C)N=C=NC(C)C`: the outcome was inactive.

For the compound `Cc1ccnc2c1NC(=O)c1cccnc1N2C1CC1`, the outcome was inactive.

Regarding `C=CC[N@@+]12CC[C@@]34c5ccccc5N5/C=C6/[C@H]7C[C@H]8[C@@]9(CC[N@@+]8(CC=C)C/C7=C/CO)c7ccccc7N(/C=C(/[C@@H](C[C@@H]31)/C(=C\CO)C2)[C@H]54)[C@@H]69`, the outcome was inactive.

Consider `C=N[C@@H](C(=O)N[C@@H]1C(=O)N2[C@@H]1SC(C)(C)[C@@H]2C(=O)O)c1ccccc1`, for which the result was inactive.

Regarding `Cc1nc(-c2ccc(Cl)cc2)oc1COC(C)(C)C(=O)O`, the outcome was inactive.

In the case of `CC(C)(C)N(CCO)CCO`, the result was inactive.

As to `CC(=O)Oc1cc(C(C)C)c(OCCN(C)C)cc1C`, the result was inactive.

On to `CCC1NC(=O)c2cc(S(N)(=O)=O)c(Cl)cc2N1` (stereo not given), for which the outcome was inactive.

Regarding `CC1(C)Cc2cccc(N)c2O1`, the outcome was inactive.

In the case of `N#CSc1ccc(N)c([N+](=O)[O-])c1`, the outcome was inactive.

On to `C=C(C)C(=O)OCCCCCCCC(C)C`, for which the result was inactive.

For `CC(=O)CC(=O)Nc1ccc(S(=O)(=O)O)cc1`, the result was inactive.
